L3MBTL1 block: qHTS Assay for the Inhibitors of L3MBTL1; AlphaScreen L3MBTL1–H3K9me1 peptide binding; 230,000 compounds, 0.66% hits; Lethal(3)malignant brain tumor-like protein 1 (Homo sapiens), Q9Y468; Potency, µM (top dose mostly 57.1 µM), inactives show at the top dose activity, negative = inhibition, hits mostly inhibitors; AID 485360, 2010; further: on the % scale 0 is the no-effect control and ±100 the full control effect; nearly all actives have a fitted effect of over 60% in size
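AlphaScreen proximity signal between nickel-chelate acceptor and streptavidin donor beads (final 10 ug/mL) reports binding of 50 nM L3MBTL1 to 75 nM biotin-H3 K9me1 peptide; complex incubated with compounds 30 min at room temperature; cefsulodin titration as control.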
HP1b binding inh: HTS for Inhibitors of HP1-beta Chromodomain Interactions with Methylated Histone Tails; Chromobox protein homolog 1 (Homo sapiens), P83916; AlphaScreen HP1-beta / biotin-H3K9me3 peptide binding; Potency, µM (doses to about 114 µM), for inactives: top-dose activity change, negative = inhibition, most hits filed as inhibitors; 390,000 compounds, 0.56% hits; further: nearly all actives have a fitted effect of over 70% in size
Target sequence (P83916 whole entry, looked up): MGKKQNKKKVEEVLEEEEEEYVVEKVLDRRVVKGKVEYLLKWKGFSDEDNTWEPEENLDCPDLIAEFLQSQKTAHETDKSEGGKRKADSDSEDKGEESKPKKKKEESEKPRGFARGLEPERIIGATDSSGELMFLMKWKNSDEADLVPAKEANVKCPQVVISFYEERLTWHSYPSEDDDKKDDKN
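AlphaScreen: HP1-beta (50 nM) preformed 30 min with biotin-H3(1-18)K9me3 peptide (50 nM) in PBS pH 7.4, 0.01% Tween-20. Compound added for 30 min at RT, then streptavidin donor/nickel chelate acceptor beads (10 ug/mL) for 30 min.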
G9a block: qHTS Assay for Inhibitors of Histone Lysine Methyltransferase G9a | Histone-lysine N-methyltransferase EHMT2 (Homo sapiens), Q96KQ7 | G9a H3K9 monomethylation, AlphaScreen, 2 h | Potency, µM (doses to about 102 µM), for the others: at the highest dose activity, negative = inhibition, most hits filed as inhibitors | 350,000 compounds, 8.8% hits | AID 504332, 2011; further: on the % scale 0 is the no-effect control and ±100 the full control effect; nearly all actives have a fitted effect of over 75% in size
Target sequence (Q96KQ7 913-1193 limits assumed): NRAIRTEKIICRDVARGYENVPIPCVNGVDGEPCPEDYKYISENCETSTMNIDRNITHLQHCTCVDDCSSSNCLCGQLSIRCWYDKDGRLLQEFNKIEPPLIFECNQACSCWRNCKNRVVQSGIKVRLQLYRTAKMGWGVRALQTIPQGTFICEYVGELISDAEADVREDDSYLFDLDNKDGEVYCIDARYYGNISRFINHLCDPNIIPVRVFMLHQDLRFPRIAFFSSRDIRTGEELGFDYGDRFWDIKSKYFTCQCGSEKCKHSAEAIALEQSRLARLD
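Quantitative HTS format: methyltransferase activity on a biotin-tagged H3K9 peptide is measured by AlphaScreen, using a rabbit anti-monomethyl-H3K9 antibody with streptavidin donor and anti-IgG acceptor beads. Final levels are 20 nM enzyme, 500 nM peptide, 20 uM SAM; 2 h RT.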
GLS inhibitor: qHTS for Inhibitors of Glutaminase (GLS); Potency, µM (highest dose often 45.5 µM), for the others: at the top dose activity change, negative = inhibition, hits mostly inhibitors; 410,000 compounds, 0.21% hits; GLS enzymatic activity, qHTS titration; Glutaminase kidney isoform, mitochondrial (Homo sapiens), O94925; further: on the % scale 0 is the no-effect control and ±100 the full control effect
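hKGA; 45 mM KH2PO4 pH 8.2 + 0.02% Tween-20; cpd via pin tool; 1 mM Gln soln; GluOx/HRP/Amplex Red; RT 30 min; fluor. t0 & final.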
BAZ2B inh: qHTS Assay for Inhibitors of BAZ2B; 360,000 compounds, 4.4% hits; AlphaScreen BAZ2B-H3K14Ac peptide displacement; Potency, µM (highest dose often 114 µM), for inactives: at the highest dose activity change, negative = inhibition, most hits filed as inhibitors; Bromodomain adjacent to zinc finger domain protein 2B (Homo sapiens), Q9UIF8; further: on the % scale 0 is the no-effect control and ±100 the full control effect; nearly all actives have a fitted effect of over 60% in size
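AlphaScreen luminescence quantifies BAZ2B engagement of H3K14Ac peptide; the protein and biotinylated peptide are both at 50 nM final, buffer PBS pH 7.4 with 0.01% Tween-20, all steps at room temperature.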
JMJD2A Tudor: qHTS Assay for Inhibitors of JMJD2A-Tudor Domain; Potency, µM (series often up to 114 µM), without a hit: at the top dose activity change, negative = inhibition, usual class: inhibitors; 390,000 compounds, 4.4% hits; Lysine-specific demethylase 4A (Homo sapiens), O75164; AID 504339, 2011; AlphaScreen JMJD2A-Tudor / H3K4me3 peptide binding; further: on the % scale 0 is the no-effect control and ±100 the full control effect; nearly all actives have a fitted effect of over 50% in size
* marks the source's active call; other numbers are inactive results; [ ] = another dose, or the depositor's remark. Hits are enriched below; roughly 10% of the tested compounds scored in any of these assays. The call rests on the fitted dose curve; in most records, active means well fitted curve in the direction sought with a large enough effect; inconclusive means small, poorly fitted or top-dose-only effect, or another doubt; inactive means no such curve, though single readings can be large; an effect the other way counts as inactive or inconclusive. Potency means the concentration at half of the fitted maximal effect.

CC(=O)c1ccc(C(=O)N(Cc2cccnc2)c2nc3c(C)c(C)ccc3s2)cc1 was read as HP1b binding inh 15.9%, G9a block -44.8%[59 µM], GLS inhibitor 4.9%, BAZ2B inh -30.7% and JMJD2A Tudor -25.6%.
`CN(C)c1ccc(C2C3=C(CCCC3=O)OC3=C2C(=O)CCC3)cc1` gave L3MBTL1 block -10.9%, HP1b binding inh -6.8%, G9a block inconclusive, GLS inhibitor 14.2%, BAZ2B inh -37.7% and JMJD2A Tudor inconclusive.
CCOc1ccc(C2/C(=C(\O)c3ccc(OC)c(OC)c3)C(=O)C(=O)N2c2cc(C)on2)cc1OC (configuration not stated) was read as L3MBTL1 block 3.9%, HP1b binding inh 1.4%, G9a block inconclusive, GLS inhibitor 21.1%, BAZ2B inh -21.6% and JMJD2A Tudor -34.7%.
CN(CCOc1ccccc1)CC(O)COCc1ccccc1F (configuration not stated) was read as HP1b binding inh inconclusive, G9a block 10µM*, GLS inhibitor 7.2%, BAZ2B inh 70.8µM* and JMJD2A Tudor inconclusive.
CCCCCn1c(=O)c2c(nc3n2CCN3c2ccc(Br)cc2)n(C)c1=O was read as HP1b binding inh 17.7%, G9a block inconclusive, GLS inhibitor -1.7%, BAZ2B inh inconclusive and JMJD2A Tudor -32.6%.
Screening COc1ccccc1N=Nc1ccc(O)c2ncccc12 returned HP1b binding inh 10µM*, G9a block 44.7µM*, GLS inhibitor 1.5%, BAZ2B inh 20µM* and JMJD2A Tudor 44.7µM*.
`CCOc1ccc(C2/C(=C(\O)c3ccc4c(c3)OCCO4)C(=O)C(=O)N2CCN2CCOCC2)cc1OC` (configuration not stated) gave HP1b binding inh 17.5%, G9a block 44.7µM*, GLS inhibitor -15.6%, BAZ2B inh -32.6% and JMJD2A Tudor -6.2%.
Cc1ccc(CNc2cc(C)nc3nc(-c4cccc(C)c4)nn23)cc1 was read as HP1b binding inh 21.8%[57 µM], G9a block -25.8%[59 µM], GLS inhibitor -6.8%, BAZ2B inh 2.2% and JMJD2A Tudor -33.2%.
`NS(=O)(=O)c1ccc(NC(=S)NCc2cccs2)cc1` gave L3MBTL1 block 9.7%, HP1b binding inh -15.1%, G9a block 35.5µM*, GLS inhibitor 5.3%, BAZ2B inh -17.3% and JMJD2A Tudor -10.5%[11.4 µM].
Screening N#Cc1c(N2CCN(C(=O)c3ccco3)CC2)nc(-c2ccccc2)c2c1CCCC2 returned L3MBTL1 block -5.0%, HP1b binding inh 14.0%, G9a block -33.4%[59 µM], GLS inhibitor 0.5%, BAZ2B inh -10.7% and JMJD2A Tudor -14.1%.
For O=C(CCN1CCN(c2ccccc2)CC1)c1ccc(Cl)cc1 the results were HP1b binding inh 32.7%, G9a block 28.2µM*, GLS inhibitor 16.4%, BAZ2B inh -27.4% and JMJD2A Tudor -22.1%.
Screening Cc1nc2ccc(S(=O)(=O)N(CC(=O)Nc3cccc(C)c3C)Cc3ccccc3)cc2s1 returned HP1b binding inh 22.3%, G9a block -1.9%[59 µM], GLS inhibitor -1.8%, BAZ2B inh -16.2% and JMJD2A Tudor -3.7%.
`CCS(=O)(=O)n1nc(-c2ccc(Cl)cc2)nc1SCc1ccccc1` gave L3MBTL1 block 13.7%, HP1b binding inh 70.5%, G9a block 7.08µM*, GLS inhibitor 15.0%, BAZ2B inh 36.4% and JMJD2A Tudor 39.8µM*.
Screening COc1ccccc1Cn1c(=S)[nH]c2ccc(Br)cc2c1=O returned HP1b binding inh 32.8%, G9a block 15.5%, GLS inhibitor 0.3%, BAZ2B inh 1.5% and JMJD2A Tudor -20.4%.
Screening CCCn1c(C)nc2cc(Cl)c(N3CCN(c4nc(-c5ccc(C)cc5)cs4)CC3)cc21 returned L3MBTL1 block -2.8%, HP1b binding inh -3.7%, GLS inhibitor 1.0%, BAZ2B inh -3.5% and JMJD2A Tudor -30.7%.
